Source: PubChem BioAssay AID1159524 (National Center for Advancing Translational Sciences (NCATS), 2015)
“And” between values parts separate entries of the source, which are not always exact repeats. Equal entries are not always repeated. Out of some 410,000 compounds screened, about 5,100 (1.2%) were called active. Not shown: some 8% with an inconclusive outcome. Calls follow the shape of the full dose curve; tested in HEK293T cells. For the sample, actives were picked, then their nearest neighbours and some compounds at random.

Experiment: High Throughput Screening for Foot and Mouth Disease Virus Antivirals; also: read-out not given here; nearly all actives have a fitted effect of over 45% in size
Conditions: FMDV antiviral cell-based qHTS; series mostly up to 57.9 µM; activity change, negative = inhibition: at the top concentration
% is scaled to controls: 0 for no effect and ±100 for the full control effect; potency is read from the fitted curve at half-maximal effect.

Which “activity change, negative = inhibition” value does the source give for CCOc1ccc2nc(N3CCCN(CCCn4cccn4)CC3)nc(C)c2c1 here?
The value was -17.5% (inactive).

With CC[C@H](C)C(=O)N[C@H]1CCCN1C(=O)/C=C/c1ccccc1 as the molecule, how does the “activity change, negative = inhibition” value read?
Its value is -13.9% (inactive).

For COc1ccc(CCNc2cc(N3CCN(C(=O)c4ccccc4OC)CC3)ccc2[N+](=O)[O-])cc1OC, which Potency is on record?
The Potency was 8.91 µM (active).

For Nc1ncn(C2OC(CO)C(O)C2O)c(=O)n1 (stereo unspecified), which “activity change, negative = inhibition” value is on record?
The value was -3.39% (inactive).

Which “activity change, negative = inhibition” value does the source give for COCC(=O)N1CCC2(CCCN(c3ccccc3)C2)CC1 here?
Its value is 2.27% (inactive).

With CC(=O)N1CCCc2cc(S(=O)(=O)N3CCCC(C(=O)N4CCN(c5cccc(Cl)c5)CC4)C3)ccc21 (stereo unspecified) as the molecule, how does the Potency read?
Its Potency is 17.8 µM (active) and 12.6 µM (active).

With O=C(Cc1ccccc1)Nc1sc2c(c1C(=O)Nc1ccc(Br)cc1)CCC2 as the molecule, how does the “activity change, negative = inhibition” value read?
The value was -16.6% (inactive).

With COc1ccccc1CNc1ccnc(-c2c(C)noc2C)n1 as the molecule, how does the “activity change, negative = inhibition” value read?
The value was -20.1% (inactive).

Which “activity change, negative = inhibition” value does the source give for Cc1ccc(-c2cn3c(n2)sc2cc(C(=O)NCCCc4ccccc4)ccc23)cc1 here?
The value was 14.8% (inactive).

Which “activity change, negative = inhibition” value does the source give for COc1cc(CCC(=O)Nc2ccncc2Cl)cc(OC)c1OC here?
Its value is -24.3% (inactive).

With Nc1nc2c(nc(Cl)n2C2OC(CO)C(O)C2O)c(=O)[nH]1 (stereo unspecified) as the molecule, how does the “activity change, negative = inhibition” value read?
Its value is -6.54% (inactive).

For CN(c1ccc2nc3ccccc3c(=O)n2n1)C1CCCCC1, which Potency is on record?
Its Potency is 20 µM (active).

Which “activity change, negative = inhibition” value does the source give for COc1cc(-c2cccnc2)cc2c1OCCN(C(=O)Cc1csc(C)n1)C2 here?
The value was 0.56% (inactive).

Which “activity change, negative = inhibition” value does the source give for Cc1ccc(NS(=O)(=O)c2ccc3c(c2)CC(=O)N3)cc1Cl here?
The value was 25.8% (inactive).

For COc1ccc(-c2nc3sc(CCNC(=O)C(C)(C)C)c(C)n3n2)cc1, which “activity change, negative = inhibition” value is on record?
Its value is -39.9% (inactive).

Which “activity change, negative = inhibition” value does the source give for Cc1cc(NC(=O)c2cccc(Cl)c2)ccc1-c1cc2ccccc2oc1=O here?
The value was 14.4% (inactive).

For Cc1ccc(C(=O)COC(=O)CCCC(=O)NC2CCCCC2)cc1[N+](=O)[O-], which “activity change, negative = inhibition” value is on record?
Its value is 0.0132% (inactive).

Which “activity change, negative = inhibition” value does the source give for C=CCn1c(SCc2ccccc2)nc2c1c(=O)[nH]c(=O)n2C here?
Its value is 32.2% (inactive).

Which “activity change, negative = inhibition” value does the source give for O=C(c1ccc2c(c1)N(Cc1ccc(Cl)cc1)C(=O)c1ccccc1S2(=O)=O)N1CCCCC1 here?
The value was -18.2% (inactive).

With COc1ccc(F)c(CN2CCC3(CCC(CNC(=O)c4ccn(C)n4)O3)CC2)c1 (stereo unspecified) as the molecule, how does the “activity change, negative = inhibition” value read?
Its value is -12.4% (inactive).

With O=C(Nc1ccc(CSc2ccccc2)cc1)c1ccc(CN2CCOCC2)cc1 as the molecule, how does the Potency read?
Its Potency is 5.01 µM (active).

With CCCCn1c(SCc2ncc(-c3ccccc3)o2)nc2cc(S(N)(=O)=O)ccc21 as the molecule, how does the Potency read?
The Potency was 28.2 µM (active).

Which “activity change, negative = inhibition” value does the source give for CCOC(=O)C(=O)C1C(=O)Nc2ccccc21 (stereo unspecified) here?
Its value is -14.8% (inactive).

For c1ccc(CN2CCN(Cc3ccc4c(c3)CN(Cc3c[nH]c5ccccc35)CCO4)CC2)nc1, which “activity change, negative = inhibition” value is on record?
The value was -12.3% (inactive).

For Cc1ccc(CNC(=O)Cn2c(=O)ccc3cc(S(=O)(=O)N4CCCC4)ccc32)cc1, which “activity change, negative = inhibition” value is on record?
Its value is -21.1% (inactive).

With CC1=C(/C=C/C(C)=C/C=C/C(C)=C/C=C/C=C(C)/C=C/C=C(C)/C=C/C2=C(C)CCCC2(C)C)C(C)(C)CCC1 as the molecule, how does the Potency read?
The Potency was 5.01 µM (active).

For O=C(COC(=O)C1(c2ccc(F)cc2)CCCC1)N1CCNC1=O, which “activity change, negative = inhibition” value is on record?
Its value is -14.5% (inactive).

With FC(F)(F)c1ccccc1-c1cc(NCc2ccccc2)ncn1 as the molecule, how does the “activity change, negative = inhibition” value read?
Its value is -9% (inactive).

For CCC(C(=O)Nc1cccc(-c2nc3cccnc3s2)c1C)c1ccccc1 (stereo unspecified), which “activity change, negative = inhibition” value is on record?
Its value is -3.42% (inactive).

For Cc1cc(C=O)c(C)n1-c1ccc(NC2CCCCC2)c([N+](=O)[O-])c1, which Potency is on record?
Its Potency is 31.6 µM (active).

For Cc1occc1C(=O)Nc1cccc(S(=O)(=O)N2CCOCC2)c1, which “activity change, negative = inhibition” value is on record?
Its value is 15.8% (inactive).

Which Potency does the source give for Cn1c(=O)[nH]c(=O)c2c1nc(Br)n2CCCCSc1nc2ccccc2o1 here?
The Potency was 35.5 µM (active).

For CC(=O)Nc1ccc(S(=O)(=O)N2CCN(c3ccc([N+](=O)[O-])c(NCCN4CCOCC4)c3)CC2)cc1, which “activity change, negative = inhibition” value is on record?
The value was -4.77% (inactive).

With Cc1cc(Nc2cccc(C(F)(F)F)c2)nc2ccc(NC(=O)c3ccc(=O)[nH]c3)cc12 as the molecule, how does the “activity change, negative = inhibition” value read?
Its value is -8.82% (inactive).

With O=C(CSCc1cnn(-c2ccccc2)c1-n1cccc1)NCc1ccc(Cl)cc1 as the molecule, how does the “activity change, negative = inhibition” value read?
The value was -12.8% (inactive).

For O=S(=O)(NCCc1nnc2ccc(SCc3ccc(Cl)cc3Cl)nn12)c1ccccc1, which “activity change, negative = inhibition” value is on record?
Its value is -15.5% (inactive).

Which “activity change, negative = inhibition” value does the source give for Cc1nc2nc(NCc3cccc(Br)c3)[nH]n2c(=O)c1Cc1ccccc1 here?
Its value is -16.8% (inactive).

With CC(C)Nc1ncnc2c1ncn2[C@H]1CN(Cc2ccncc2)C[C@@H](CO)O1 as the molecule, how does the “activity change, negative = inhibition” value read?
Its value is -18.6% (inactive).

Which “activity change, negative = inhibition” value does the source give for O=C(COc1ccc2ccc(=O)oc2c1)NCC(O)c1ccccc1 (stereo unspecified) here?
The value was -9.08% (inactive).

For COc1ccc(CNC(=O)CSCc2nc(-c3ccccc3F)oc2C)cc1, which “activity change, negative = inhibition” value is on record?
The value was -18.8% (inactive).

With Cc1cccc(-n2ncc(C(=O)N3CCC(C)CC3)c2C2CCN(C(=O)OC(C)(C)C)CC2)c1 as the molecule, how does the “activity change, negative = inhibition” value read?
The value was -4.72% (inactive).

With NCCC(=O)c1ccccc1N as the molecule, how does the “activity change, negative = inhibition” value read?
Its value is -2.35% (inactive).

For CCCS(=O)(=O)NCc1c(C)ncc2c1CCN(C(=O)c1ccc(F)c(F)c1)C2, which “activity change, negative = inhibition” value is on record?
The value was -9.08% (inactive).

With O=C(OC12CC3CC(CC(C3)C1)C2)c1ccc(NCc2cc(O)ccc2O)cc1 as the molecule, how does the Potency read?
Its Potency is 12.6 µM (active).

For CC(=O)OCC(=O)[C@@]1(O)CCC2C3CCC4=CC(=O)CC[C@]4(C)C3C(=O)C[C@]21C (stereo partly specified), which “activity change, negative = inhibition” value is on record?
The value was 4.63% (inactive).

For CCC(C)NC(=O)Cn1c(=O)n(-c2ccc(Cl)cc2)c(=O)c2c3c(sc21)CCCC3 (stereo unspecified), which “activity change, negative = inhibition” value is on record?
Its value is -21.7% (inactive).
